# Assay outcomes as filed in PubChem.
# DT40 TDP1 CPT: growth inhibition of DT40 Tdp1-/-;hTDP1 cells with camptothecin (screen for TDP1 inhibitors); Potency, µM (titrated, usually from 46.2 µM), usual class: inhibitors; 420,000 tested, 12% active; chicken DT40 Tdp1-/-;hTDP1 cells + 20 nM CPT, ATP luminescence, 48 h; also: nearly all actives have a fitted effect of over 55% in size
#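 Chicken DT40 Tdp1-/- cells stably complemented with human TDP1 were seeded at 400 cells/well in medium containing 20 nM camptothecin, exposed to pin-transferred compounds, and grown at 37 °C for at least 48 hr. Viability was read as ATP luminescence.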
# GCN5L2 inh: inhibitors of human GCN5L2 histone acetyltransferase; GCN5L2 HAT assay, ThioGlo1 CoA-SH fluorescence; 390,000 tested, 0.21% active; Q92830; AID 504327; Potency, µM (doses to about 58.9 µM), actives largely listed as inhibitors
# Target sequence (Q92830 whole entry, looked up): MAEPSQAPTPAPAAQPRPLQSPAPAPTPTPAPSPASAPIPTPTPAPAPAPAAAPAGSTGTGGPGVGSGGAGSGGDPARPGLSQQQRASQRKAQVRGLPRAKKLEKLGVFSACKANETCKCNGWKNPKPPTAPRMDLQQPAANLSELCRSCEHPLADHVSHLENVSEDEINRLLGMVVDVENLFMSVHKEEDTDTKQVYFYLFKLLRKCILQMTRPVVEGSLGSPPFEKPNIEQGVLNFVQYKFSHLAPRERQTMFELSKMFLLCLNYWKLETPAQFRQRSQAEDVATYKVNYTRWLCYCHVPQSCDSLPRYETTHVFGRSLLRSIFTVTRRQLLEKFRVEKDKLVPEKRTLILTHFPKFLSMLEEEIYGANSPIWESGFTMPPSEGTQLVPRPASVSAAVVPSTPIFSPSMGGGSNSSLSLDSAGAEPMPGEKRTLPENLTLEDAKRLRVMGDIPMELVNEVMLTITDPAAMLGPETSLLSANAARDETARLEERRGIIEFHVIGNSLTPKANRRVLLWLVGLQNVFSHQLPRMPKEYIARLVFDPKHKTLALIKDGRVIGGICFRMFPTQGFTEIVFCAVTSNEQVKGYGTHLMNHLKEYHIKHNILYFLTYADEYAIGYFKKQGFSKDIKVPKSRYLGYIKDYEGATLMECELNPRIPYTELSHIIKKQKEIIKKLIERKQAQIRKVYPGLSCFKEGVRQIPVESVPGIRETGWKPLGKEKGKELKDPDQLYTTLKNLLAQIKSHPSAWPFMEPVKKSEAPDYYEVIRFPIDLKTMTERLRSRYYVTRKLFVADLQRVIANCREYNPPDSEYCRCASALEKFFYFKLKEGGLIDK
#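 Fluorescence readout, Ex340nm/Em540nm: ThioGlo1 (50uM final) reacts with free CoA thiol released as 20nM GCN5L2 acetylates H3(1-25) peptide (75uM) using acetyl-CoA (70uM). Compound and enzyme sat 15 min beforehand; 20 min room-temperature reaction.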
# DT40 TDP1 no CPT: qHTS for Inhibitors of human tyrosyl-DNA phosphodiesterase 1 (TDP1): qHTS in cells in absence of CPT; DT40 Tdp1-/- hTDP1 cells, no CPT, ATP luminescence, 48 h; Potency, µM (highest dose often 46.2 µM), hits mostly inhibitors; 420,000 tested, 15% active; AID 686978, 2013; also: nearly all actives have a fitted effect of over 55% in size
#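 Chicken DT40 Tdp1-/- cells stably complemented with human TDP1 were seeded at 400 cells/well with DMSO in place of 20 nM camptothecin. After compound pinning, cells grew at least 48 hr at 37 °C; viability read by CellTiter-Glo luminescence.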
# VDR inhibitor: blocks the human vitamin D receptor; P11473; VDR-SRC2-3 peptide fluorescence polarization, 2 h; Potency, µM, hits mostly inhibitors; 400,000 tested, 0.93% active
#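 Fluorescence polarization assay measuring small-molecule disruption of VDR binding to the coregulator peptide SRC2-3. Compounds were pin-transferred (23 nl) into the reagent mix and incubated 2 h at room temperature before reading.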
# TDP1 block: TDP1 (human) enzyme inhibition | Potency, µM (series often up to 130 µM), actives largely listed as inhibitors | 350,000 tested, 0.28% active | recombinant TDP1, AlphaScreen DNA substrate cleavage | AID 485290 | Q9NUW8; also: nearly all actives have a fitted effect of over 40% in size
#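 Here, a 5' biotin and 3' phosphotyrosine-FITC DNA oligonucleotide reports Tdp1 activity: intact substrate bridges AlphaScreen beads, while cleavage leaves a 3' phosphate and drops signal. All incubations at room temperature.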
# PLK1 PBD inh: inhibitors of human PLK1 polo-box domain binding; P53350; Plk1 PBD binding of FITC phosphopeptide, fluorescence polarization; Potency, µM, hits mostly inhibitors; 360,000 tested, 2.8% active; also: series mostly up to about 57 µM; nearly all actives have a fitted effect of over 65% in size
# A number is an active result; . = inactive; ? = inconclusive; / = no result given; [ ] = dose if it differs, or a comment. Sampled rows, rich in hits. Any-hit rate of the full collection: about 18%. Calls follow the shape of the dose curve; as a rule, active = well fitted curve in the direction sought with a large enough effect; inconclusive = small, poorly fitted or top-dose-only effect, or another doubt; inactive = no such curve, though single readings can be large; an effect the other way counts as inactive or inconclusive.
SMILES,DT40 TDP1 CPT,GCN5L2 inh,DT40 TDP1 no CPT,VDR inhibitor,TDP1 block,PLK1 PBD inh
COc1cnn(-c2cccc(C)c2)c(=O)c1Cl,.,.,.,.,/,.
O=C(CSc1n[nH]c(=O)n1C1CC1)c1ccc2c(c1)OCCO2,.,.,?,.,.,.
Cc1ccc(C2=C(O)C(=O)C(c3ccc(C)cc3)=C(O)C2=O)cc1,?,/,12µM,.,/,.
Cn1nccc1C(=O)N1CCN(S(=O)(=O)c2ccc(Br)s2)CC1,.,.,.,.,.,.
Cc1cccc(N2CCN(C(=O)C3CCN(S(=O)(=O)c4cccs4)CC3)CC2)c1C,21µM,.,15µM,.,.,/
C#CCOc1c(/C=C\c2nc(O)c([N+](=O)[O-])c(=O)[nH]2)cc(Br)cc1OC,.,.,.,22µM,/,.
CCOc1ccc(-c2nnc(NC(=O)c3ccc(OCC(C)C)c(OC)c3)o2)cc1,5.8µM,.,6.5µM,.,.,.
O=C(c1cc(S(=O)(=O)Nc2ccccc2F)c(Cl)cc1Cl)N1CCN(CCO)CC1,.,.,.,.,.,.
COc1cccc(/C=C/C(=O)NCCc2ccc(OC)c(OC)c2)c1,?,.,?,.,.,.
O=c1c(-c2ccco2)nc2ccccc2n1C(c1ccccc1)c1nc2ccccc2[nH]1 (stereo not given),16µM,/,23µM,/,/,.
COC(=O)c1sccc1OCc1cccc(OC)c1,.,.,.,.,.,.
NC(CCc1ccccc1)c1csc(Nc2ccc(C(F)(F)F)cn2)n1 (stereo not given),20.6µM,/,?,/,/,.
COC(=O)c1sccc1N(C)S(C)(=O)=O,.,.,.,.,.,.
CC(C)CNC(=O)C(=O)Nc1ccc2c(c1)N(S(=O)(=O)c1cccs1)CCC2,?,.,?,.,/,.
O=C1NC[C@@H](CCCCN2C[C@H](Cc3ccc(O)cc3)N(CCc3ccc(O)cc3)C(=O)C2=O)N(CCc2ccc(O)cc2)C1=O,.,/,.,/,/,.
O=C(Cc1ccccc1[N+](=O)[O-])NCc1ccco1,.,.,.,.,.,.
CCOC(=O)c1ccc(N2C(=O)c3n[nH]c(C)c3C2c2ccc(OC)cc2OC)cc1 (stereo not given),?,.,23µM,.,.,.
CCOC(=O)N1CCN(c2c(NCc3ccccc3Cl)c(=O)c2=O)CC1,18.4µM,.,29.1µM,.,/,.
CCOC(=O)c1c[nH]n(-c2ccccc2)c1=O,.,.,.,.,.,.
CCOc1ncccc1C(=O)OCC(=O)N(CC)c1ccccc1,.,.,.,.,.,.
O=C(NCC1CCCN(C(=O)c2cscn2)C1)c1ccccc1Cl (stereo not given),.,.,.,.,.,.
CCC1=C(OC(=O)N(CC)CC)N2C(=O)OC(=NCC(=O)OC)[C@]2(Cc2ccccc2)[C@H]2C1=CC[C@H]1C(=O)N(c3ccccc3)C(=O)[C@H]12,?,.,?,.,.,.
C[C@H](CO)N1C[C@H](C)[C@@H](CN(C)CC2CCCCC2)Oc2c(NC(=O)Cc3ccccc3)cccc2C1=O,15µM,.,16µM,?,.,19µM
O=C(O)c1ccc(Oc2nc3ccccc3s2)cc1,.,/,.,.,/,.
CC(=O)OC(C)C1C2=C(C(=O)CC1(C)O)C(=O)c1c(ccc(-c3ccc4c(c3O)C(=O)C3=C(C4=O)C(C(C)OC(C)=O)C(C)(O)CC3=O)c1O)C2=O (stereo not given),1.16µM,/,1.46µM,?,/,?
SMILES,DT40 TDP1 CPT,GCN5L2 inh,DT40 TDP1 no CPT,VDR inhibitor,TDP1 block,PLK1 PBD inh
Cc1sc2nc(COC(=O)c3ccc(O)cc3)[nH]c(=O)c2c1C,?,?,18µM,.,.,.
C#CCOCCOCCOCCNc1nc(N2CCN(C(=O)CCCCCCCCCCNC(=O)[C@@H]([C@H](C)O)n3cc(C)nn3)CC2)nc(N2CCN(C(=O)CCCCCCCCCCNC(=O)[C@@H]([C@H](C)O)n3cc(C)nn3)CC2)n1,?,.,23.1µM,.,.,.
CC(=O)c1ccc(NC(=O)COC(=O)CCC2CCCC2)cc1,.,.,.,.,.,.
Cc1cccn2c(=O)nc(SCC(=O)N3CCCC3)nc12,.,.,.,.,/,.
CCOc1ccc2[nH]c(=O)c(CN(CCO)C(=O)c3ccc(Br)cc3)cc2c1,?,.,.,.,.,.
COc1ccc(-c2noc(CCC(=O)NC3CCN(Cc4ccccc4)CC3)n2)cc1,?,.,12µM,.,/,.
O=CNc1cc(-c2ccc(C(=O)NC3CC3)cc2)cn2c(-c3ccccc3)cnc12,10µM,/,7.3µM,/,/,.
O=C(/C=C/c1ccccc1)NCCc1ccccc1,9.2µM,?,12µM,.,/,.
c1ccc(-c2nnc3sc(CN4CCc5ccccc54)cn23)cc1,20.6µM,.,?,.,.,.
CC(=O)c1cccc(NCC(=O)Nc2cc(S(=O)(=O)N3CCCCC3)ccc2C)c1,16µM,.,?,.,.,.
O=C(Cn1cc(C(F)(F)F)cc(Cl)c1=O)Nc1cc(Cl)cc(Cl)c1,.,.,.,.,.,.
COc1cccc(-c2nc(CC(=O)O)cs2)c1OC,.,.,.,.,.,.
Cc1ccc(N(CC(=O)NCc2ccco2)C(=O)CCC(=O)Nc2ccccn2)c(C)c1,.,.,.,.,.,.
Cc1n[nH]c(C)c1CCC(=O)N/N=C/c1cccc([N+](=O)[O-])c1,.,.,.,.,.,.
O=[N+]([O-])c1cccc(Oc2cnccn2)c1,.,.,.,.,.,.
CCOC(=O)C1CCN(C(C(=O)NC2CCCCC2)c2ccc(OC)cc2)CC1 (stereo not given),?,.,?,.,.,27µM
CCC(C(=O)N1CCN(c2ccccc2F)CC1)n1nc(C)c2sc3ccccc3c2c1=O (stereo not given),?,.,?,.,.,/
Cc1cc(C(=O)COC(=O)c2ccc(O)cc2O)c(C)n1-c1ccc(OC(F)F)cc1,21µM,.,7.3µM,.,.,.
C=CCC(C)(O)/C=C/c1ccccc1 (stereo not given),/,/,/,.,.,/
CC(C)NC(=O)C1(C)Cc2c(-c3ccc(N(C)C)cc3)ccnc2O1 (stereo not given),4.1µM,/,4.1µM,/,/,.
Cc1nn(-c2ccc(Cl)cc2)c2[nH]c(=O)c(CNCc3ccc4c(c3)OCO4)cc12,18µM,.,18µM,.,.,?
CCc1ccccc1NC(=O)Nc1nnc(N2CCCC2)s1,.,.,.,.,.,/
O=C(NCc1ccccc1)c1cc(C2CCCCN2C(=O)c2ccc(Cl)cc2)on1 (stereo not given),?,/,?,/,/,.
O=C(Nc1ccc2nc(-c3ccco3)c(-c3ccco3)nc2c1)N1CCCC1,/,/,/,71µM,7.1µM,/
CC(C)NC(=O)N1CC[C@@]2(CCCN(C(=O)c3cc(C(F)(F)F)cc(C(F)(F)F)c3)C2)C1,.,.,.,.,/,/
O=C(Nc1ccc(Nc2ccccc2)cc1)Nc1ccccc1Cl,18.4µM,.,7.31µM,.,.,.
